Sampled rows, rich in hits. Any-hit rate of the full collection: about 20%.
HCMV antiviral: human cytomegalovirus inhibition | AID 1259415 | HFF cells, HCMV-luciferase reporter, 72 h; hits give low values | activity change, negative = inhibition, % at 57.5 µM | 4.5% of 410,000 active; in the data active = activity change below about -60%; inconclusive = no clear call, values can overlap the other calls; inactive = above about -39%; note: % is set by controls: 0 for no effect and ±100 for the full control effect
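Compounds were evaluated in HFFs infected with an HCMV luciferase reporter virus (MOI 1 PFU/cell). Luciferase in lysates collected 72 h post infection served as the replication measure.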
Cycloheximide cs: affects cycloheximide protein synthesis inhibition readout, counter-screen; max response, %; AID 2314; cell reporter, cycloheximide protein synthesis inhibition counterscreen; 12% of 300,000 active; in the data active = max response mostly above about 13%, no sharp cut-off; inactive = mostly below about 14%; note: read at 38.3 µM for the half of the compounds with a filed dose; 0% is about no effect
Shiga toxin inh: Shiga toxin inhibition; Vero cells, Shiga toxin protein synthesis inhibition reporter; inhibition, % at 38.7 µM; 9.2% of 290,000 active; AID 2315; in the data active = inhibition mostly above about 28%, no sharp cut-off; inactive = mostly below about 43%; note: 0% is about no effect
Pf growth 48h: inhibits P. falciparum growth in the first generation, 48 h. P. falciparum luciferase growth in erythrocytes, 48 h. Potency, µM (doses to about 28.7 µM), for the others: at the top dose activity change, negative = inhibition, hits mostly inhibitors. 5.9% of 310,000 active; note: potency is the fitted concentration of half-maximal effect; % is set by controls: 0 for no effect and ±100 for the full control effect
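Luminescence readout; reporter = integrated firefly luciferase in P. falciparum. RBC culture at 2% hematocrit, 0.1% parasitemia final, 37 C/5% CO2; decreased signal taken as growth inhibition.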
Pf growth 96h: inhibits malaria parasite growth, 96 h; P. falciparum luciferase reporter growth, 96 h; Potency, µM (doses to about 28.7 µM), for the others: at the highest dose activity change, negative = inhibition, usual class: inhibitors; 6.9% of 320,000 active; AID 504834; note: potency is the fitted concentration of half-maximal effect; % is set by controls: 0 for no effect and ±100 for the full control effect
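96 h incubation, 37 C, 5% CO2, of luciferase-reporter P. falciparum-infected RBCs (2% hematocrit, 0.05% parasitemia final) with test compounds; endpoint luminescence.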
* hit, by the source's call; i = inactive; ? = inconclusive; nt = no result shown; ! = not active in a repeat; [ ] = remark or other dose. Unless noted, calls come from the whole dose curve; as a rule, active = well fitted inhibition curve with a large enough effect; inconclusive = small, poorly fitted or top-dose-only effect, or another doubt; inactive = no such curve, though single readings can be large or run the other way.

SMILES	HCMV antiviral	Cycloheximide cs	Shiga toxin inh	Pf growth 48h	Pf growth 96h
CC(=O)N(c1ccc(Cl)cc1)c1c[nH]c2ccccc12	-1.9	-3.8	-15.4	11.7µM*	6.57µM*
COc1ccc(Cl)cc1S(=O)(=O)N1CCC(C(=O)NC2CC2)CC1	nt	-3.0	-8.1	?	8.28µM*
Cc1nc(-c2cc(-c3nc(-c4ccc(C(C)(C)C)cc4)no3)no2)cs1	11.4	-1.3	4.3	8.9%	28.2%
O=C(Nc1ccc(-c2ccc3nncn3n2)cc1)C1CCCC1	-0.4	22.2*	86.7*	39.8%	10.7%
O=C1CSc2ccc(C(=O)Nc3cccc(S(=O)(=O)Nc4ccc(Br)cc4)c3)cc2N1	-90.9*	-1.9	-11.9	-5.7%	-18.4%
CCCC(=O)c1c(C)c2ccccc2n1C	-12.4	-0.5	35.7	-12.2%	3.29µM*
S=c1sc2c(N3CCOCC3)ncnc2n1-c1ccccc1	48.5	19.3	35.6	nt	14.7µM*
O=C1CN(C(=O)CN2C(=O)NC(c3ccccc3)(c3ccccc3)C2=O)c2ccccc2N1	-8.9	nt	nt	nt	nt
O=c1c(Cl)c2oc3ccccc3nc-2c2ccccc12	nt	14.6	-18.6	13.1µM*	-8.1%
COc1ccc2c(c1)c(=O)c(S(=O)(=O)c1ccccc1)cn2CC(=O)Nc1ccc(C)c(Cl)c1	19.4	nt	nt	nt	nt
COc1ccc(Nc2nc(-c3c[nH]c4ccccc34)cs2)cc1	71.4	32.1*	67.0	?	-100.2%
O=C(Cn1nnc2ccccc2c1=O)NCCc1ccc(Cl)cc1Cl	9.7	-1.3	-15.2	2.1%	23.1%
CCCCCCCCCCCC[N+](C)(C)CCOc1ccccc1	nt	nt	nt	4.26µM*	2.39µM*
O=C(NC(Cc1c[nH]c2ccccc12)c1nnc2n1CCCCC2)c1ccccc1 (centres undefined)	-18.0	-1.3	-15.9	14.7%	41.2%
COc1cc(C(C)=O)ccc1OCCCN1CCC(c2noc3cc(F)ccc23)CC1	14.8	nt	nt	nt	nt
COc1ccc(C(=O)/C=C(\C)Nc2ccc(NC(C)=O)cc2)cc1	51.2	-1.8	30.5	38.9%	87.5%
Nc1nc(COc2ccc3ccccc3c2)cs1	62.5	59.7*	116.0*	13.9%	nt
O=C(CCC(=O)Nc1ccccc1)N/N=C/c1cccnc1	-12.0	-0.3	-10.2	7.0%	5.22µM*
COc1ccc(N2C(=O)C(CN3CCN(C)CC3)C2c2ccccc2)cc1 (centres undefined)	-23.0	-3.5	-11.8	-14.7%	0.3%
Cc1csc(NC(=O)CSc2ncc(-c3ccccc3)[nH]2)n1	-98.4*	29.5*	10.2	72.8%	30.6%
COc1cccc(N2CCN(C(=O)c3ccc(CS(=O)c4ccc(C)cc4)o3)CC2)c1 (centres undefined)	?	-4.9	-15.2	-10.3%	?
Cc1nc(NC(=O)c2ccccc2)sc1-c1csc(N)n1	?	29.3*	48.4*	1.85µM*	-2.1%
Cc1ccc(C)c2[nH]c(=O)c(CCNC(=O)c3ccc(S(=O)(=O)N4CCOCC4)cc3)cc12	7.4	3.0	-6.0	?	?
Cc1cccc(-n2c(/C=C/c3ccc([N+](=O)[O-])o3)nc3ccccc3c2=O)c1	-103.7*	4.8	-3.9	?	69.9%
CCC(CC)C(=O)Nc1cccc(/C(C)=N/NC(=O)c2c(Br)cnn2C)c1	-31.4	-2.9	-8.2	-8.7%	?
SMILES	HCMV antiviral	Cycloheximide cs	Shiga toxin inh	Pf growth 48h	Pf growth 96h
COc1ccc(Cn2c(=O)[nH]c3cc(C(=O)NCCC(C)C)ccc3c2=O)cc1	-8.5	nt	nt	nt	nt
CC(=O)Nc1ccc(S(=O)(=O)NC(C(=O)O)C2=CCC=CC2)cc1 (centres undefined)	93.6	7.5	11.5	28.1%	3.7µM*
CC(=O)c1ccc(S(=O)(=O)Nc2cccc(-c3ccc(N4CCCC4)nn3)c2)cc1	7.5	nt	nt	nt	nt
Cc1cccnc1NC(=S)NCCc1ccccc1	22.2	37.4*	70.2*	3.8%	-3.0%
O=C(Nc1ccc2nc(-c3cccs3)[nH]c2c1)c1cccs1	?	1.7	-6.0	53.2%	nt
COCCCNC(=O)c1ccc(C(=O)NCCCOC)cc1	20.3	-3.9	3.4	23.0%	-14.9%
CC(=O)c1cccc(NC(=O)C2CCN(c3nnc(-n4cccc4)s3)CC2)c1	5.2	nt	nt	nt	nt
CCOc1ccc(CCNC(=O)c2cc3n(n2)CCCN(Cc2ccc(C)cc2)C3=O)cc1OCC	-16.8	nt	nt	nt	nt
Cc1cccc(NC(=O)c2ccc3c(c2)CCN3S(C)(=O)=O)c1C	27.5	18.1*	nt	-2.2%	322.8%
CCn1c(NCc2cccc(Cl)c2)nc2ccccc21	0.3	nt	nt	nt	nt
CCOc1ccc(-c2c(=O)n(OCc3ccc([N+](=O)[O-])cc3)c3ccccc3[n+]2[O-])cc1	nt	10.4	12.6	40.0%	11.7µM*
C/C=C/C(O)c1ccc2ccccc2c1 (centres undefined)	nt	20.2*!	26.2*!	-14.9%	?
O=C(Nc1nc(COc2ccccc2)cs1)C1CCC1	9.0	36.8*	89.3*	406.5%	i
O=C(Nc1ccsc1C(=O)O)c1cccc(C(F)(F)F)c1	42.8	61.1*	76.9*	nt	21.2%
CCc1cc(-c2nnn(CCC3COCCO3)c2CC)cc(CC)c1-c1cn(CCc2c[nH]c3ccccc23)nn1 (centres undefined)	-17.2	nt	nt	nt	nt
O=C(OCc1ccccc1)c1ccc2c(c1)-c1ccccc1C2=O	19.7	16.2*	26.7*	9.28µM*	?
COc1ccc(C(=O)COC(=O)CN2C(=O)C3C4CCC(C4)C3C2=O)cc1 (centres undefined)	-35.8	-1.1	-5.5	15.6%	76.0%
CCC(=O)Nc1nc(C)c(-c2csc(Nc3ccc(S(=O)(=O)Nc4cc(C)on4)cc3)n2)s1	nt	-2.1	2.1	nt	22.6%
Cc1ccc2[nH]c(O)c(N=NC(=O)CCc3ccccc3)c2c1Br	-61.2*	-1.5	-4.4	27.2%	-1.5%
COc1ccc(C2=NOC3(CC(=O)N(c4ccc(F)cc4)C3=O)C2)cc1 (centres undefined)	27.1	-1.9	1.8	?	?
COc1ccc(CC(=O)Nc2ccccc2C(=O)N2CCOCC2)cc1OC	11.6	-1.1	-4.2	-0.5%	-5.4%

Compound activity as filed in PubChem BioAssay.
